The values that follow come from ChEMBL document CHEMBL3433997, “St. Jude Leishmania screening dataset” (2016).

As a reminder, the inhibition is the drop in the measured response relative to a control, in per cent.

What all share (format): functional
The target of test [1] is Solute carrier family 2, facilitated glucose transporter member 1 (Homo sapiens) (UniProt P11166). Description: ST_JUDE_LEISH: Cytotoxicity at 2uM final concentration against transgenic Leishmania Mexicana promastigotes LmGLUT1 that are glucose transport deficient and complemented with the human glucose transporter GLUT1. Activity is measured by DNA content using SYBR green in vitro.
Solute carrier family 2, facilitated glucose transporter member 1 (Homo sapiens), sequence (P11166 whole entry): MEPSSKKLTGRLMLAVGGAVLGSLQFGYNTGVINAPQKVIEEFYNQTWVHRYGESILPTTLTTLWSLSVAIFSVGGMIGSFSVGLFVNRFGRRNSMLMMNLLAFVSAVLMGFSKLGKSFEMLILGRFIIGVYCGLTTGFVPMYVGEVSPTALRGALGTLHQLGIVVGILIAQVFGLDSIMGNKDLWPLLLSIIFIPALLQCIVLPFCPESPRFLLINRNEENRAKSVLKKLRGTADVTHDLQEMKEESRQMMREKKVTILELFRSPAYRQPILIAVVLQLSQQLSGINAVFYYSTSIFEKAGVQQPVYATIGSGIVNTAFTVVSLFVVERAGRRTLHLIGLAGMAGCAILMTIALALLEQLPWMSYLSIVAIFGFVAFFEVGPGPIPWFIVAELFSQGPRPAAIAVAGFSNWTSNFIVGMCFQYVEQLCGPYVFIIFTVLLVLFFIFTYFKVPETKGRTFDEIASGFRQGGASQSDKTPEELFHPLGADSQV

The target of test [2] is Hexose transporter 1 (Plasmodium falciparum) (UniProt O97467). The test is described as follows: ST_JUDE_LEISH: Cytotoxicity at 2uM final concentration against transgenic Leishmania Mexicana promastigotes LmPfHT that are glucose transport deficient and complemented with the Plasmodium falciparum hexose transporter. Activity is measured by DNA content using SYBR green in vitro.

Test [3] concerns the target Glucose transporter (Leishmania mexicana) (UniProt O61059). Description: ST_JUDE_LEISH: Cytotoxicity at 2uM final concentration against transgenic Leishmania Mexicana promastigotes LmGT2 that are glucose transport deficient and complemented with the L. Mexicana glucose transporter 2. Activity is measured by DNA content using SYBR green in vitro.

`CNC(=O)C(NC(=O)c1ccccc1C(=O)OC)c1ccccc1` (configuration not stated): the results for the inhibition in test [1], in test [2] and in test [3] were 1.77%, 0.32% and -2.13%, respectively.

With `COc1ccc2nccc([C@@H](O)CN3CCC(NCc4ccc5c(c4)NC(=O)C(C)(C)O5)CC3)c2c1`, the results for the inhibition in test [1], in test [2] and in test [3] were 7.93%, 8.24% and 3.18%, respectively.

On to `Cc1cccc2nc(-c3ccc(-c4ccc(CN5CCC(C(N)=O)CC5)cc4)cc3)[nH]c12`, for which the inhibition is 6.51% in test [1], 5.37% in test [2] and 5.21% in test [3].

On to `Cc1cccc2nc(-c3cccc(-c4cccc(CNCc5cccc(N)c5)c4)c3)[nH]c12`, for which the figures for the inhibition in test [1], in test [2] and in test [3] were 1.24%, 2.66% and 1.47%, respectively.

For the molecule `CC(=O)/N=C1\N=C(NC(C)=O)NC(C)(C)N1OCCCOc1ccc(Cl)c(Cl)c1`, the inhibition was 1.53% in test [1], 1.27% in test [2] and 1.47% in test [3].

For `O=S(=O)(c1c(Cl)cccc1Cl)N1CCCCC(c2ccc(C(F)(F)F)cc2)=N1`, the inhibition in test [1] came out at 2.16%; in test [2], 4.23%; in test [3], 4.51%.

On to `CC(C)CCCC(C)(C)NC[C@@H](O)[C@H](Cc1ccccc1)NC(=O)c1cccc(CCC2CC2)c1`, for which the figures for the inhibition in test [1], in test [2] and in test [3] were 3.16%, 4.54% and 4.06%, respectively.

Regarding `COc1ccc2nccc([C@@H](O)CN3CCC(NCc4cc5cc([N+](=O)[O-])ccc5[nH]4)CC3)c2c1`, the results for the inhibition in test [1], in test [2] and in test [3] were 8.79%, 6.38% and 4.29%, respectively.

In the case of `COc1cc(C(=O)N2CCOC(CCN3CCC(c4ccc(Cl)cc4)CC3)(c3ccc(Cl)c(Cl)c3)C2)cc(OC)c1OC` (configuration not stated), the inhibition in test [1] came to 12.4%; in test [2], 11.2%; in test [3] it was 13.7%.

Regarding `CC1(C)NC(N)=NC(=N)N1OCc1cc(Cl)cc2c1OCOC2`, the values for the inhibition in test [1], in test [2] and in test [3] were 2.73%, -0.07% and 0.71%, respectively.

For `COc1cc(-c2ccc(-c3cnc(N)nc3OC)[nH]2)cc(OC)c1OC`, the results for the inhibition in test [1], in test [2] and in test [3] were 5.61%, 5.42% and 2.7%, respectively.

For the molecule `Cn1ccc2c3c(N)nc(N)nc3ccc21`, the inhibition in test [1] came to 0.43%; in test [2] it was 1.8%; in test [3], 1.34%.

As for `Cc1[nH]c(C)c(Cc2ccc(Oc3ccc(OC(F)(F)F)cc3)cc2)c(=O)c1Br`, the values for the inhibition in test [1], in test [2] and in test [3] were -0.67%, -0.95% and -3.03%, respectively.

Regarding `COc1cc(-c2ccccc2)ccc1C(=O)Nc1ccc2c(c1)N(C)CCC2`, the inhibition in test [1] stood at 4.93%; in test [2], 2.53%; in test [3], 3.05%.

Consider `Cc1ccc(NC(=O)c2ccc(NCCCN(C)Cc3ccccc3)c([N+](=O)[O-])c2)cc1F`, for which the inhibition in test [1] came out at 8.67%; in test [2], 3.73%; in test [3], 2.68%.

Regarding `Cn1cc(C(=O)Nc2cccc(-c3cccc(-c4nc5ccccc5[nH]4)c3)c2)n(C)c1=O`, the values for the inhibition in test [1], in test [2] and in test [3] were 4.31%, 2.7% and 2.54%, respectively.

Consider `CN(C)CCNc1nccc(N2CCc3ncnc(Nc4ccc(OCc5cccc(F)c5)c(Cl)c4)c3C2)n1`, for which the inhibition amounted to 20% in test [1], 28.4% in test [2] and 3.49% in test [3].

As to `O=C(Cc1cccc2ccccc12)N1CCc2cc3nccc(N4CCN5CCC[C@H]5C4)c3cc21`, the inhibition in test [1] amounted to 8.63%; in test [2] it was 7.78%; in test [3], 10%.

As to `Clc1ccc2c(NCc3ccccc3)ccnc2c1`, the inhibition in test [1] was 1.8%; in test [2], 3%; in test [3], -0.97%.

In the case of `CCOc1c(Br)cc(C)cc1CNCCCNc1nc2ccccc2[nH]1`, the inhibition in test [1] is 1.35%; in test [2] it was -0.49%; in test [3], 1.33%.

On to `Cc1ncccc1-c1cccc2c(NC(=O)Nc3ccc4nccc(N5CCN(C)CC5)c4c3)cccc12`, for which the inhibition in test [1] is 4.96%; in test [2], 3.58%; in test [3], 1.71%.

Consider `COc1cc(Nc2nccc(N3CCC(NC(=O)C(C)c4ccc(Cl)cc4)C3)n2)cc(OC)c1OC` (configuration not stated), for which the inhibition in test [1] was 0.95%; in test [2], -0.55%; in test [3], 1.19%.

Take `O=S(=O)(Nc1cccc(CCN2CCC(N3CCCCC3)CC2)c1)c1ccc(Oc2ccccc2)nc1`: the values for the inhibition in test [1], in test [2] and in test [3] were 3.37%, 4.85% and 5.38%, respectively.

For `Cc1cc2c(cc1C(F)(F)F)N(C(=O)Nc1ccc(OCCN(C)C)c(C(F)(F)F)c1)CC2`, the results for the inhibition in test [1], in test [2] and in test [3] were 2.99%, 2.92% and 0.83%, respectively.

Turning to `Cc1ccccc1NC(=O)NC1CCN(CCCCCNC(=O)/C=C/c2ccc(Cl)c(Cl)c2)CC1`, the values for the inhibition in test [1], in test [2] and in test [3] were 1.77%, 2.24% and 1.9%, respectively.

In the case of `CCN(CC)CCCNc1c2ccccc2nc2ccccc12`, the values for the inhibition in test [1], in test [2] and in test [3] were 23.4%, 22.3% and 16.5%, respectively.

Take `c1ccc(CSC2=NNC(c3ccccn3)S2)cc1` (configuration not stated): the inhibition in test [1] came out at 0.82%; in test [2], 3.23%; in test [3] it was 2.48%.

Turning to `O=C(O)C1CC(=O)N(c2ccc(Cl)cc2)C1` (configuration not stated), the inhibition in test [1] was -1.68%; in test [2], -0.45%; in test [3] it was -1.26%.

For `COC(=O)C(C)NCC(=O)c1ccccc1` (configuration not stated), the inhibition was 6.16% in test [1], 6.12% in test [2] and 6.79% in test [3].

In the case of `NC(=O)c1cc2nc(Nc3ccc(F)cc3)nc(NC3CCC3)c2[nH]1`, the results for the inhibition in test [1], in test [2] and in test [3] were 1.42%, 1.11% and -0.6%, respectively.

Take `O=C(NC1CCCCCC1)[C@@H]1CCCN1C(=O)c1ccc(O)c(-c2ccc(Cl)c(Cl)c2)c1`: the figures for the inhibition in test [1], in test [2] and in test [3] were 0.09%, 2.12% and -1.06%, respectively.

As for `Cc1cc(C(F)(F)F)n2nc(C(=O)N(Cc3cncn3Cc3ccccc3F)CC3CC3)cc2n1`, the inhibition in test [1] was -1.46%; in test [2], -0.8%; in test [3] it was -0.18%.

With `Nc1cccc(CNCc2ccc(-c3ccc(-c4nc5ccccc5[nH]4)s3)cc2)c1`, the inhibition is 2.71% in test [1], -0.53% in test [2] and 2.48% in test [3].

Take `c1cc(CNCCN2CCNCC2)cc(-c2cccc(-c3nc4ccccc4[nH]3)c2)c1`: the inhibition in test [1] was determined as 1.08%; in test [2], 1.4%; in test [3], 0.14%.
